This is an account of results in PubChem BioAssay AID1845226 (National Center for Advancing Translational Sciences (NCATS), 2023).

Results filed as inconclusive are left out. Unmarked numbers belong to inactive results. The source made the active and inactive calls. Calls come from the whole dose curve; as a rule, active = well fitted inhibition curve with a large enough effect; inconclusive = small, poorly fitted or top-dose-only effect; inactive = no such curve, though single readings can be large or run the other way.
Potency is the fitted concentration of half-maximal effect.

The nature of this test: Confirmatory fluorescence-based thiol-reactive (MSTI) qHTS assay for identification of artifact compounds. As to conditions: MSTI thiol-reactivity probe, 1 h; series mostly up to 39.2 µM; activity change, negative = inhibition: at the top concentration. The gist of the method: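 Compounds (qHTS) incubated 1 h at room temperature, light-protected, with 4 uM MSTI in 1X PBS pH 7.4, 2% DMSO. Fluorescence at 525/598 nm normalized to Acetyl-MSTI and MSTI, fitted to Hill equation.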
On the technique in general: Quantitative high-throughput screening tests each substance at several concentrations.
As for `CCN(CC)c1ccc(-c2nc(-c3ccccn3)no2)cc1[N+](=O)[O-]`, the “activity change, negative = inhibition” value is -6.72%.

On to `COc1ccc(NC(=O)CSc2nc(-c3ccccc3)nc3c2Cc2c(CO)cnc(C)c2O3)cc1Cl`, for which the “activity change, negative = inhibition” value was 14.9%.

For the compound `Cc1ccccc1C(=O)N1CCc2cc(-c3nc(NC(=O)Cc4ccccc4)sc3C)ccc21`, the “activity change, negative = inhibition” value is 83.2%.

With `CCOC(=O)c1ccc(N2CCN(c3ccc(F)cc3)CC2)c(NC(=O)Nc2cccc(OC)c2)c1`, the “activity change, negative = inhibition” value was 102%.

For `CC1(C)S[C@@H]2[C@H](NC(=O)C3(N)CCCCC3)C(=O)N2[C@H]1C(=O)O`, the “activity change, negative = inhibition” value was 29.3%.

Turning to `Cc1ccc(NC(=O)CC2Nc3cccc4cccc(c34)NC2=O)cc1` (stereo not drawn), the Potency is 1540 nM (active).

`O=C(O)c1c(CNCc2cccc(F)c2)c2ccccc2n1Cc1ccccc1`: the “activity change, negative = inhibition” value was 66.1%.

Consider `O=C(O)CCc1c2ccc(=O)c(O)c-2oc2c(O)c(O)ccc12`, for which the Potency is 1090 nM (active).

Turning to `COc1ccc(-c2ccc(CCC(=O)O)n2-c2ccccc2O)cc1`, the Potency is 4330 nM (active).

As to `COc1ccc(-c2cc(C(F)(F)F)n3nc(-c4ccc(Cl)cc4)cc3n2)cc1OC`, the “activity change, negative = inhibition” value is 214%.

Take `CCOC(=O)CN(Cc1ccccc1)C(C(=O)NC1CCCCC1)c1ccc(C)cc1` (stereo not drawn): the “activity change, negative = inhibition” value is -13.9%.

In the case of `c1coc(-c2nc3cc4ccccc4cc3nc2-c2ccco2)c1`, the Potency is 970 nM (active).

For `COc1ccc(CNC(=O)c2cc3sccc3n2Cc2ccc(C)cc2)cc1`, the “activity change, negative = inhibition” value is 31.5%.

For `Cc1ccc(C)c(N2CCN(S(=O)(=O)c3cc(Br)cc4c3N(C(=O)C3CC3)CC4)CC2)c1`, the “activity change, negative = inhibition” value is 4.58%.

As to `CCCCCn1c(=O)[nH]c2cc(C(=O)Nc3ccc(F)cc3)ccc2c1=O`, the “activity change, negative = inhibition” value is 188%.

For `Cc1cc(OC(=O)c2c(C)cc(O)cc2O)cc(O)c1C(=O)O`, the “activity change, negative = inhibition” value is 2.87%.

`CCCS(=O)(=O)N1CC(=O)N(c2ccc(C)cc2)C(C)(C(=O)NC2CCCCCC2)C1` (stereo not drawn): the “activity change, negative = inhibition” value was 130%.

Turning to `O=C1CCC(=O)N1CO`, the “activity change, negative = inhibition” value was -16.4%.
